Records with an inconclusive call do not appear. Calls of active or inactive are those of the source. Calls come from the whole dose curve; as a rule, active = well fitted activation curve with a large enough effect in the signal ratio in the repeat runs (not every such curve was filed as active); inconclusive = weak or mixed curves; inactive = flat fitted curve, though single readings scatter; the % refers to the signal ratio.
assay: qHTS assay to identify small molecule agonists of the TGF-beta/Smad signaling pathway (AID 1346859); settings: SBE-bla HEK293T, TGF-beta/Smad beta-lactamase reporter, 5 h; series mostly up to 76.8 µM; activation: at the top concentration
Excerpt: U.S. Tox21 Program National Center for Advancing Translational Sciences [NCATS] NIH Chemical Genomics Center [NCGC] U.S. Environmental Protection Agency [EPA] National Institutes of Environmental Health Sciences [NIEHS] National Toxicology Program [NTP] U.S. Food and Drug Administration [FDA] Tox21 Assay Overview: Transforming growth factor beta (TGF-beta) superfamily consists of a large number of structurally related dimeric proteins that act as hormones or local mediators in regulating a wide range of biological functions. This superfamily includes TGF-betas themselves, the bone morphogenetic proteins (BMPs) and the activins. These ligands induce oligomerization of serine/threonine receptor kinases and phosphorylate the cytoplasmic signaling molecules of Smad protein family. CellSensor SBE-bla HEK 293T cell line (Life Technologies, Carlsbad, CA), responsive to TGF-beta was used to screen Tox21 10K compound library for identification of agonists/antagonists of the Smad signaling pathway. This cell line contains a beta-lactamase reporter gene under control of the Smad binding element (SBE) stably integrated into HEK 293T cells.
Tox21 Assay Protocol Summary: SBE-bla HEK 293T cells were dispensed at 4,000/well in 6 uL of assay medium into black wall/clear-bottom 1536-well plates using a Multidrop Combi (ThermoFisher Scientific, Waltham, MA) dispenser. After the assay plates were incubated at 37 C and 5% CO2 for an overnight, 23 nL of compounds dissolved in DMSO, positive controls or DMSO only was transferred to the assay plate by a Pintool station (Kalypsys, San Diego, CA). The assay plates were incubated at 37 C and 5% CO2 for 5 hr. One uL of LiveBLAzer B/G FRET substrate (Life Technologies) was added using a Flying Reagent Dispenser (Aurora Discovery, San Diego, CA) and the plates were incubated at room temperature for 2 hr. Fluorescence intensity (405 nm excitation, 460 nm and 530 nm emissions) was measured using an Envision plate reader (PerkinElmer, Shelton, CT).
% is set by controls: 0 for no effect and ±100 for the full control effect.

Compound | activation
OC[C@@H](O)[C@H](O)[C@@H](O)[C@@H](O)CO | -0.206% (inactive)
CC(=O)Nc1ccc(C)cc1 | 2.26% (inactive)
CC(C)CCC(=O)CCC(C)C | 1.23% (inactive)
COc1cc2c(Nc3ccc(Br)cc3F)ncnc2cc1OCC1CCN(C)CC1 | 1.52% [at 35.3 µM] (inactive)
CCCCOC(=O)C(C)OC(=O)CCC (stereo not given) | -0.0247% (inactive)
CO/N=C(/C(=O)N[C@@H]1C(=O)N2C(C(=O)O)=C(Cn3nnc(C)n3)CS[C@H]12)c1csc(N)n1 | 3.79% [at 35.3 µM] (inactive)
CNC(=O)C(c1ccccc1)c1ccccc1 | -0.217% (inactive)
CC1=NN(c2ccc(S(=O)(=O)O)cc2)C(=O)C1N=Nc1ccccc1 (stereo not given) | -3.59% (inactive)
CCC1COC(=O)O1 (stereo not given) | 2.83% (inactive)
CCNC(=O)NCCCOc1cccc(CN2CCCCC2)c1 | -1.04% [at 35.3 µM] (inactive)
FC(F)(F)c1ccc(Cl)cc1Cl | 1.53% (inactive)
Cc1cc(O)c2c(c1)C(=O)c1cccc(O)c1C2=O | -7.68% [at 35.3 µM] (inactive)
CC(C)COC(=O)CCCCC(=O)OCC(C)C | -0.899% (inactive)
CC(C)COC(=O)COc1ccc(Cl)cc1Cl | -0.66% (inactive)
Nc1ccc(/C=C/c2ccc(N)cc2S(=O)(=O)O)c(S(=O)(=O)O)c1 | 1.21% [at 0.29 µM] (inactive)
C[CH2][Ge]([Cl])([CH2]C)[CH2]C | 2.03% (inactive)
CC(=O)OC(C(=O)c1ccccc1)c1ccccc1 (stereo not given) | -0.744% (inactive)
CCC1Nc2cc(Cl)c(S(N)(=O)=O)cc2S(=O)(=O)N1 (stereo not given) | 0.303% [at 35.3 µM] (inactive)
Cc1nc(C)nc(N2C[C@@H](C)N(c3ccnc([C@@H](C)O)n3)[C@@H](C)C2)n1 | -5.77% [at 35.3 µM] (inactive)
CCC(C)(C)C1CCC(=O)CC1 | 0.218% (inactive)

Compound | activation
Cc1nc2n(c(=O)c1CCN1CCC(C(=O)c3ccc(F)cc3)CC1)CCS2 | 0.332% [at 35.3 µM] (inactive)
O=c1[nH]c(=O)c2ccccc2o1 | 0.507% [at 35.3 µM] (inactive)
CCCCCCCCCOCC1CO1 (stereo not given) | 1.21% (inactive)
O=CO | 2.26% [at 6.97 µM] (inactive)
C=CCOc1c(Br)cc(Br)cc1Br | -2.48% (inactive)
O=C(/C=C/c1ccccc1)NCCO | -4.24% [at 35.3 µM] (inactive)
CN(C)CCCNCCC#N | 2.15% (inactive)
CCCCC[Si](OCC)(OCC)OCC | 0.816% (inactive)
CCOC(=O)OCC/C(SC(=O)OCC)=C(\C)N(C=O)Cc1cnc(C)nc1N | 2.99% [at 35.3 µM] (inactive)
C[Si]1(C)N[Si](C)(C)N[Si](C)(C)N1 | -0.249% (inactive)
CC(=O)/C=C/c1ccco1 | -0.388% (inactive)
COc1cc2c3cc1Oc1cc(ccc1O)C[C@@H]1c4c(cc(OC)c(O)c4Oc4ccc(cc4)C[C@@H]3N(C)CC2)CC[N+]1(C)C | 3.84% [at 35.3 µM] (inactive)
O=C(c1ccc2c(c1)C(=O)OC2=O)c1ccc2c(c1)C(=O)OC2=O | 0.219% (inactive)
O=S(=O)(O)c1cc(O)ccc1O | 3.13% (inactive)
C[C@H]1O[C@H](O[C@H]2[C@H](O)[C@@H](O)[C@@H](O[C@H]3[C@H](O)[C@@H](O)[C@H](O)O[C@@H]3CO)O[C@@H]2CO)[C@H](O)[C@@H](O)[C@@H]1N[C@H]1C=C(CO)[C@@H](O)[C@H](O)[C@H]1O | 0.0716% [at 35.3 µM] (inactive)
C[C@@H]1C[C@H]2[C@@H]3C[C@H](F)C4=CC(=O)C=C[C@]4(C)[C@@]3(F)[C@@H](O)C[C@]2(C)[C@@]1(O)C(=O)CO | -0.553% [at 35.3 µM] (inactive)
CCC(C)(CCC(C)C)C(=O)[O-].CCC(C)(CCC(C)C)C(=O)[O-].[Zn+2] (stereo not given) | 0.411% (inactive)
Nc1nc(=O)n([C@@H]2O[C@H](CO)[C@@H](O)[C@@H]2F)cc1I | 4.55% [at 35.3 µM] (inactive)
NS(=O)(=O)c1ccc(Cl)c(S(N)(=O)=O)c1 | 1.61% [at 35.3 µM] (inactive)
CC(C)c1ccccc1O | 0.728% (inactive)

— PubChem BioAssay (Tox21)
